Compound activity (PubChem)
Sampled rows, rich in hits. Any-hit rate of the full collection: about 17%.
TDP1 cell noCPT – qHTS for Inhibitors of human tyrosyl-DNA phosphodiesterase 1 (TDP1): qHTS in cells in absence of CPT; Potency, µM (series often up to 46.2 µM), without a hit: top-dose activity change, negative = growth inhibition, most hits filed as inhibitors; DT40 Tdp1-/- hTDP1 cells, no CPT, ATP luminescence, 48 h; hit rate 15% among 420,000; note: % is set by controls: 0 for no effect and ±100 for the full control effect; nearly all actives have a fitted effect of over 55% in size
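Growth of hTDP1-complemented DT40 Tdp1-knockout cells is measured by ATP luminescence after at least 48 hr compound exposure at 37 °C, with DMSO substituting for the 20 nM CPT used in the parallel screen.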
DT40 TDP1 CPT – growth inhibition of DT40 Tdp1-/-;hTDP1 cells with camptothecin (screen for TDP1 inhibitors); chicken DT40 Tdp1-/-;hTDP1 cells + 20 nM CPT, ATP luminescence, 48 h; hit rate 12% among 420,000; Potency, µM (series often up to 46.2 µM), inactives show at the top dose activity change, negative = growth inhibition, most hits filed as inhibitors; note: % is set by controls: 0 for no effect and ±100 for the full control effect; nearly all actives have a fitted effect of over 55% in size
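Cell growth measured by CellTiter-Glo luminescence after a minimum 48 h, 37 C compound exposure with 20 nM CPT in Tdp1-knockout DT40 cells stably expressing hTDP1, seeded 400/well; qHTS titration format.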
ClpP mod – qHTS Assay for Activators of ClpP; Potency, µM (titrated, usually from 57.5 µM), inactives show at the top dose activity change, negative = active; hit rate 1.9% among 340,000; purified B. subtilis ClpP, FRET peptide cleavage, 20 min; active = well fitted falling curve with a large enough effect; inconclusive = small, poorly fitted or top-dose-only effect; inactive = no such curve, though single readings can be large or run the other way; note: the source files actives as falling curves though it sought activators and does not explain the sign; nearly all actives have a fitted effect of over 65% in size
Target sequence (P80244 whole entry, looked up): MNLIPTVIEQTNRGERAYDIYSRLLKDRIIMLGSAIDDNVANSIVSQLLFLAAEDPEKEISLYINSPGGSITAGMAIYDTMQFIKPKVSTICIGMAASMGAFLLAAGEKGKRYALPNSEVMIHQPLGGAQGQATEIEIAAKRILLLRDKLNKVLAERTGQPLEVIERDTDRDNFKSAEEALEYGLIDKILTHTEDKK
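ClpP 10 microg/mL final, pH 8 Tris/KCl buffer with BSA, glycerol, Tween-20; compound pinned in; FRET-FV substrate; RT 20 min; Ex320/Em430; ΔFRET vs ADEP 5.8 microM, DMSO, no enzyme.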
TDP1 inh – inhibitors of human tyrosyl-DNA phosphodiesterase TDP1 | AID 485290 | Q9NUW8 | Potency, µM (top dose mostly 130 µM), for inactives: at the top dose activity change, negative = inhibition, usual class: inhibitors | hit rate 0.28% among 350,000 | recombinant TDP1, AlphaScreen DNA substrate cleavage; note: % is set by controls: 0 for no effect and ±100 for the full control effect; nearly all actives have a fitted effect of over 40% in size
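Recombinant human Tdp1 (E. coli-expressed, 1 nM final) preincubated with compounds 15 min at room temperature, then 5'-biotin/3'-phosphotyrosine-FITC DNA substrate (15 nM final) added for 5 min. AlphaScreen beads (10 ug/ml final) added 10 min; cleavage lowers signal.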
Starred values were filed as active, the others as inactive; ? = inconclusive; nt = no result given; [ ] = another dose, or the depositor's remark. Unless noted, calls come from the whole dose curve; as a rule, active = well fitted curve in the direction sought with a large enough effect; inconclusive = small, poorly fitted or top-dose-only effect, or another doubt; inactive = no such curve, though single readings can be large; an effect the other way counts as inactive or inconclusive. Potency is the fitted concentration of half-maximal effect.

SMILES	TDP1 cell noCPT	DT40 TDP1 CPT	ClpP mod	TDP1 inh
CCn1c(CCNC(=O)c2cccs2)nnc1SCC(=O)Nc1nc(-c2ccccc2)cs1	10µM*	16µM*	1%	2%
Cc1ccc(OCC(=O)Nc2ccc(O)c(C(=O)O)c2)cc1C	-6%	-2%	22µM*	-1%
Cn1nc(-c2ccc(C(=O)N3CCN(Cc4ccccc4)CC3)cc2)c2ccccc2c1=O	18µM*	23µM*	0%	5%
COCCN(C(=O)c1ccc(OC2CCN(S(=O)(=O)N(C)C)CC2)cc1)C(C)C	13µM*	?	1%	nt
CCn1c(SCC(=O)N(C(C)C)C(C)C)nnc1-c1cc2ccccc2cc1O	18µM*	23µM*	-1%	?
c1ccc(Cc2nc3ccccc3n2Cc2ccccc2)cc1	?	-21%	-2%	6%
CC(C)C(=O)N1CCN(c2cc(N3CCN(C)CC3)c(F)cc2[N+](=O)[O-])CC1	-1%	1%	-2%	-4%
O=C(NCc1ccccc1CN1CCCC1)c1ccc(S(=O)(=O)Nc2ccccc2F)cc1	?	-29%	0%	nt
CC1CN(CC(O)COc2ccc(C#N)cc2)CCN1CC(O)COc1ccc(C#N)cc1 (stereo not given)	23µM*	21µM*	nt	9%
CC1=NN(C(=O)Cc2ccc([N+](=O)[O-])cc2)C(O)(c2cccnc2)C1 (stereo not given)	?	18µM*	-1%	8%
NC(=O)c1ccccc1N=Cc1cccnc1	-18%	?	nt	nt
CCOc1ccccc1Oc1coc2cc(O)ccc2c1=O	?	-21%	32µM*	4%
O=c1[nH]c2ccc(Cl)cc2c(-c2ccccc2)c1CN1CCOCC1	21µM*	?	-20%	9%
Cc1nc(N)sc1-c1csc(Nc2ccccc2)n1	?	?	-10%	13%
Nc1ccc(Nc2nc(-c3cc4ccccc4oc3=O)cs2)cc1	8.2µM*	18µM*	nt	10%
CCOC(=O)c1cnc2ccc(OCC)cc2c1NCCc1ccc(OC)c(OC)c1	2.3µM*	3.3µM*	4%	-6%
CC(=O)N1c2ccc(S(=O)(=O)NCC3CCC(C(=O)Nc4cccc(F)c4)CC3)cc2CC1C (stereo not given)	12µM*	3.3µM*	0%	3%
CCCNC(=O)c1ccc(N2CCC3(CC2)CC(c2cccc(Br)c2)=NO3)c([N+](=O)[O-])c1	8.2µM*	6.5µM*	1%	nt
Cc1nc(NC(=O)c2ccccc2)sc1-c1csc(NCc2ccco2)n1	23µM*	23µM*	-5%	11%
COc1ccccc1Cc1c(-c2ccc(C#N)cc2)nc2ccc(C)cn12	18µM*	?	5%	nt
COc1ccccc1Sc1nc(-c2ccccc2)ncc1OC	21µM*	?	nt	-4%
Oc1ccccc1CNc1cnc2ccccc2c1	23µM*	23µM*	28µM*	6%[56.1 µM]
CCOc1ccc(-n2cc(C(=O)Nc3ccc(Cl)cn3)c3cc(OC)c(OC)cc3c2=O)cc1	-27%	2.9µM*	0%	8%
CCOC(=O)C1CCCN(CC(=O)Nc2c(C(=O)OC)[nH]c3ccc(C)cc23)C1 (stereo not given)	23µM*	?	32µM*	1%
CC(C)OC(=O)c1cc2c(ccn2C)n1CC(=O)N1CCC(Cc2ccccc2)CC1	21µM*	?	-12%	12%
SMILES	TDP1 cell noCPT	DT40 TDP1 CPT	ClpP mod	TDP1 inh
CCOc1ccc(-c2cc(C(=O)NCCc3ccccc3)c3c(-c4ccc(C)cc4)[nH]nc3n2)cc1	15µM*	12µM*	4%	3%
Cn1c(=O)c2c(nc(NCC(O)CO)n2CCc2ccccc2)n(C)c1=O (stereo not given)	?	-23%	1%	-5%
C[C@@H]1CN([C@@H](C)CO)C(=O)CCCn2nncc2CO[C@@H]1CN(C)C(=O)c1ccc(N2CCN(C)CC2)cc1	-9%	-7%	-5%	nt
CCCCCc1ccc2cc(C#N)ccc2n1	-2%	-23%	2%	nt
Cc1ccc(NC(=O)N2CCc3c(sc4c3CCCC4)C2c2ccccc2)cc1F (stereo not given)	15µM*	?	0%	-4%
O=[N+]([O-])c1ccc(SCc2ccncc2)nc1	-19%	-17%	1%	nt
Cc1ccc2nc(SCC(=O)Nc3cc([N+](=O)[O-])ccc3F)[nH]c2c1	?	18µM*	1%	5%
COc1ccc(-c2nc(SCC(=O)NCc3ccccc3Cl)n[nH]2)cc1	7.3µM*	5.8µM*	0%	0%
Cc1cc(Nc2ccccc2O)nc(C)n1	3%	0%	-3%	2%
O=c1c(CCc2ccccc2)nc2cnc(N3CCOCC3)nc2n1C1CC1	-11%	?	nt	nt
Cc1cc(=O)oc2cc(OC(=O)c3ccco3)ccc12	-3%	-6%	5%	-4%
Cc1c(/C=N/NC(=O)CNc2ccccc2)c2ccccn2c1C(=O)c1ccc(Cl)cc1	?	?	-2%	8%
Cc1c(NC(=O)[C@@H](NC(=O)c2ccc(Cl)c([N+](=O)[O-])c2)C(C)C)c(=O)n(-c2ccccc2)n1C	?	3%	0%	1%
O=C(c1ccc2c(c1)OCO2)C1CCCN(Cc2ccccc2OC(F)F)C1 (stereo not given)	?	16µM*	-3%	0%[56.1 µM]
COc1cccc(CN2CCN(C(=O)c3ccco3)CC2)c1OC	-26%	-2%	?	nt
